In PubChem BioAssay (NCI) one finds growth data, which are given here for 39 molecules.

Several values for one entry are separate records, joined by “and”; a condition that tells them apart may be missing. Identical values can stand only once. This is part of a sample that, as a whole, favours compounds with a hit. Of some 83,000 tested, about 20% had one in any assay.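 Note: values are percent growth. 100 is the growth of untreated cells, values between 100 and 0 indicate rising inhibition; between -100 and 0 indicates cell death.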 Activity calls are given as the source filed them.

The first test relates to TK-10 renal. Briefly: NCI-60 one-dose screen, 48 h (100 = growth as untreated, 0 = no growth, -100 = all killed). The following applies: 10 µM. The method, then:
Growth inhibition of the TK-10 human tumor cell line is measured as a screen for anti-cancer activity. Cells are grown in 96 well plates and exposed to the test compound for 48 hours. Compounds are tested at a single concentration, which is 10^-5 M for most compounds. The reported endpoint is percent growth (GI% or GIPRCNT), where numbers from 0 - 100% represent growth inhibition, and numbers from -100% - 0 represent cell death. For example, a value of 40 represents 60% growth inhibition. A value of 0 means no net growth occurred over the course of the experiment. A value of -40 indicates 40% of cells at the beginning of the experiment died by the end of the experiment. A value of -100 means all cells are dead at the end of the experiment.
NCI-60 Human Tumor Cell Lines Screen was performed using the standard one-dose NCI protocol, which is described in more detail at https://dtp.cancer.gov/discovery_development/nci-60/default.htm.
Compounds with GIPRCNT values below 10 were considered active. Activity score was based on GIPRCNT using the following formula: […]
Score is 0 for GIPRCNT values of 100 or above, 50 for GIPRCNT values of 0, and 100 for GIPRCNT values of -100.
In the case of `S=c1nc[nH]c2nc[nH]c12`, the growth is 33.1% (inactive).

Still in this test, the particulars now being: 10 µM unless noted.
Consider `Nc1nc(-c2ccccn2)cc(-c2cc(-c3ccccn3)nc(N)n2)n1`, for which the growth is 107% (inactive).
On the same count and under the same terms, to `CC(=O)Oc1cc(C)c(OC(C)=O)c(C)c1C` belongs 124% (inactive).
As to `CC(O)CCNC(c1ccccc1)C(O)c1ccccc1` (stereo not given), the growth is 106% (inactive).
Regarding `OCCCc1ccccc1`, the growth is 108% (inactive).
Regarding `CN(C)c1ccc(C(=N)c2ccc(N(C)C)cc2)cc1`, the growth is 37% (inactive) and 67% (inactive).
Consider `CCCCC/C(C)=N\NC(N)=S`, for which the growth was 100% (inactive).
Consider `NNc1ncnc2cccc(Cl)c12`, for which the growth is 99.9% (inactive).
On the same count and under the same terms, with `CN1C2C=CC(=O)C1C1C(=O)N(c3ccccc3)C(=O)C12` (stereo not given) the figure was 78.9% (inactive); with `CC1CC(O)CC(C)(C)C1.CC1CC(O)CC(C)(C)C1.CC1CC(O)CC(C)(C)C1.CC1CC(O)CC(C)(C)C1.[Ti]` (stereo not given), 104% (inactive); with `CCN(CC)CCNC(=O)c1ccc(NCN2C(=O)NC(c3ccccc3)(c3ccccc3)C2=O)cc1`, 115% (inactive) and 114% (inactive).
On the same count and under the same terms, with `CC(=O)Oc1ccc(C2(c3ccc(OC(C)=O)cc3)C(=O)Nc3ccccc32)cc1` the figure was 18.3% (inactive) and 35.6% (inactive); with `CCn1c2ccc(N(C)C)cc2c2cc(N(C)C)ccc21`, 118% (inactive).
For `CC(=O)Nc1ccc2oc(=O)ccc2c1`, the growth was 111% (inactive).
Same read-out and setting: to `CS(=O)(=O)OCC1NC(=O)C(COS(C)(=O)=O)NC1=O` (stereo not given) belongs 130% (inactive) and 138% (inactive); to `CC(=O)Nc1ccc(OC(C)=O)cc1`, 42% (inactive) and 99.1% (inactive); to `CC(CN(C)C)CN1c2ccccc2Sc2ccccc21` (stereo not given), 82.6% (inactive) and 76.6% (inactive) and 81.6% (inactive).
Take `Cc1cc2nc3ccc(=[N+](C)C)cc-3sc2cc1N`: the growth was -12.3% (active) and 14.7% (inactive).
On the same count and under the same terms, with `COC(=O)c1nc(N)nc(C(=O)OC)c1C(=O)c1ccc(F)cc1` the figure was 109% (inactive); with `CCOP(=O)(OCC)/C(C#N)=C/c1c(C)[nH]c2ccccc12`, 93.2% (inactive).
Consider `O=C1C=CC(=O)N1Cc1ccco1`, for which the growth was 94.4% (inactive).
With `O=c1[nH]c(=O)n(C2OC(CO)C(O)C2O)cc1I` (stereo not given), the growth was 102% (inactive) and 125% (inactive).
For `COCCNC(C)=O`, the growth was 102% (inactive).
Regarding `CC(C)(C(=O)c1cccnc1)c1cccnc1`, the growth was 103% (inactive) and 110% (inactive).
`COc1cc([C@@H]2c3cc4c(cc3[C@H](O)[C@H]3COC(=O)[C@@H]23)OCO4)cc(OC)c1OC`: the growth was 21.1% (inactive) and 69.2% (inactive).
As to `O=C(O)c1cccc(Br)c1`, the growth was 108% (inactive) and 93.6% (inactive).
With `O=C(NC(CSSCC(NC(=O)OCc1ccccc1)C(=O)O)C(=O)O)OCc1ccccc1` (stereo not given), the growth is 59.4% (inactive).
Regarding `N=C(N)N1CCc2ccccc2C1`, the growth was 106% (inactive) and 110% (inactive).
With `O=C(Nc1ccccc1)OCC(CN1CCCCC1)OC(=O)Nc1ccccc1` (stereo not given), the growth was 93.2% (inactive) and 104% (inactive).
As to `Nc1c(Cl)cc2c(c1Br)C(=O)c1ccccc1C2=O`, the growth was 108% (inactive).
The same measure, in the same setting: with `O=[N+]([O-])c1cccc2ccc(N/N=C/c3ccccc3O)nc12` the figure was 150% (inactive) and 120% (inactive); with `Nc1nc(N)c2cc(S(=O)(=O)c3ccccc3)ccc2n1`, 59.6% (inactive) and 63.8% (inactive); with `COc1ccc(-n2[nH]c3c(cnc4ccccc43)c2=O)cc1`, 90% (inactive) and 93.4% (inactive).
Take `CCOC(=O)C1=C(C)NC(C)=C(C(=O)OCC)C1`: the growth is 107% (inactive) and 101% (inactive).
Turning to `OCc1ccccc1F`, the growth is 107% (inactive).
Take `CCc1ccc(OC(=O)CCl)cc1`: the growth was 101% (inactive).
The same measure, in the same setting: with `CCOC(=N)c1ccc(C(=N)OCC)cc1` the figure was 96.6% (inactive); with `CC1=CC(=O)C=CC1=Nc1ccc(N(C)C)cc1`, 126% (inactive) and 115% (inactive); with `COCCCNC1=C(C#N)C(=O)NC(c2cccs2)S1` (stereo not given), 92.5% (inactive).

Staying with this test, now noted: 750 µM.
Consider `S=c1nc[nH]c2nc[nH]c12`, for which the growth is 15.9% (inactive) and -6.1% (active).
